Results taken from the supplement of paper PMC7724964.

T1: SND1 650-910 TUDOR+SNase (domain begin residue: 650, domain end residue: 910), Q7KZF4
T1 chain: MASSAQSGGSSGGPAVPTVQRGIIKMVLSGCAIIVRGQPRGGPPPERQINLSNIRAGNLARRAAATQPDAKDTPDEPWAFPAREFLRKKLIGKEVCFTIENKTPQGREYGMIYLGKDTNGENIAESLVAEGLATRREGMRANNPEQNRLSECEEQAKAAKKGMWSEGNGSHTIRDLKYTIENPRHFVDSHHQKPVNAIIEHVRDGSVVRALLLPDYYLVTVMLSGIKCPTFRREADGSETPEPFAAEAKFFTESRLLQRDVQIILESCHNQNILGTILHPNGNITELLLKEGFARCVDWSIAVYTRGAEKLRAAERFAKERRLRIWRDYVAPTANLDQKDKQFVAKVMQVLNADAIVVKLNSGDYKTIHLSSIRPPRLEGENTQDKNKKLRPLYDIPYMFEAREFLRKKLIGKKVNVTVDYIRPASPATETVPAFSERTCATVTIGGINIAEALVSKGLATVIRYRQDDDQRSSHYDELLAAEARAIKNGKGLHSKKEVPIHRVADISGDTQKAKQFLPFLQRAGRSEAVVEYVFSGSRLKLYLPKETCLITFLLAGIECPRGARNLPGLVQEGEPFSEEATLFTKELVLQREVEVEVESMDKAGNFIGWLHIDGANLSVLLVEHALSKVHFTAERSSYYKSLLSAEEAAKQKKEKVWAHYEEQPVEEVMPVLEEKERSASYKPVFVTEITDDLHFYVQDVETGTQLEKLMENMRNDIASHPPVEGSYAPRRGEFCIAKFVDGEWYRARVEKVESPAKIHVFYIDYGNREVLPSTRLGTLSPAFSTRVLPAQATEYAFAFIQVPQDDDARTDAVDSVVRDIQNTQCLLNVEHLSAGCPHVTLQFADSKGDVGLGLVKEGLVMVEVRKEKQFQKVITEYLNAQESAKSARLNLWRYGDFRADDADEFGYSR

T2: MDM4 26-106 SWIB (domain begin residue: 26, domain end residue: 106), O15151
T2 chain: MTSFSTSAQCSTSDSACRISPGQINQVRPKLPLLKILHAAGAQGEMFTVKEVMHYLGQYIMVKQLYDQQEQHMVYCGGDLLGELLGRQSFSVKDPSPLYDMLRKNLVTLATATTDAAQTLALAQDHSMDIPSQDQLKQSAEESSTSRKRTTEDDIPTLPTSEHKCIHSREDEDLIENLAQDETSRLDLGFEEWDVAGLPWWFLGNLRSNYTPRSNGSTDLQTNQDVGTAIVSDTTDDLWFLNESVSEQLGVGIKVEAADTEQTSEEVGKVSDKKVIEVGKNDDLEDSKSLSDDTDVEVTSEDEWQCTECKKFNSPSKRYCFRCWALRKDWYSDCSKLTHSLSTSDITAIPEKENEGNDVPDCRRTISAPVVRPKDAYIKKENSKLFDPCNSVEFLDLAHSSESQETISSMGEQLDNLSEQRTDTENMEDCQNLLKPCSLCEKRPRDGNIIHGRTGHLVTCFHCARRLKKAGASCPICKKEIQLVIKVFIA

B1: unnamed (peptide)
chain: GWFHIAPPPKQAEYTE
B2: unnamed (peptide)
chain: SWLRFKAEPPQHIAQL
B3: unnamed (peptide)
chain: PQTGHWIKFPKPWLEN
B4: unnamed (peptide)
chain: VWYHWQPPDSPINVIE
B5: unnamed (peptide)
chain: MWWYDGEMEKMIMETL
B6: unnamed (peptide)
chain: YDFSQYWDAIPEQFIV
B7: unnamed (peptide)
chain: MPLFMDLWQDMMPTNY
B8: unnamed (peptide)
chain: DFMDFWEDATMGLVGT
B9: unnamed (peptide)
chain: WYIIRGPMWHEPHVIE
B10: unnamed (peptide)
chain: DFAWWWSQMLEAEVNF
B11: unnamed (peptide)
chain: MPYAQMQFMDYWQELA
B12: unnamed (peptide)
chain: VWYRFEPAPMPKPHGQ
B13: unnamed (peptide)
chain: QHSAMSAVWHFGPMWY
B14: unnamed (peptide)
chain: AFWTHWQKLIPPEFQA
B15: unnamed (peptide)
chain: AVFSQLWEAMPAVDWT
B16: unnamed (peptide)
chain: DREQSGWFILRAPVYQ
B17: unnamed (peptide)
chain: IEFMDYWDSLDWMQKV
B18: unnamed (peptide)
chain: TWWHLAGPRSHLTTSY
B19: unnamed (peptide)
chain: DSNIWLTRGPVHNTQQ
B20: unnamed (peptide)
chain: WYMESLWQPDMMLPKF
B21: unnamed (peptide)
chain: MVEQQVFWYLWMELMN
B22: unnamed (peptide)
chain: YSIWMMEPPKVAPKAE
B23: unnamed (peptide)
chain: VEHEFLWHWGQIDFMM
B24: unnamed (peptide)
chain: FTAQDVLSHMSLWEFT
B25: unnamed (peptide)
chain: PMWDSVWDHLLTEPPE
B26: unnamed (peptide)
chain: TFSESWATLTSTSEWM
B27: unnamed (peptide)
chain: KDFSMWWVELKEVEVS
B28: unnamed (peptide)
chain: KMELSFWEFWQVLQHE
B29: unnamed (peptide)
chain: FVEMWNDMMFEDWDLV

What follows are binders tested against MAD2L1 2-205 HORMA (domain begin residue: 2, domain end residue: 205), Q13257 (assay: phage ELISA signal ratio (GST-PRM binding over GST background); higher = stronger binding of peptide-phage to the PRM).
Method in brief: (§1)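 Each value is the phage ELISA signal on the glutathione S-transferase (GST)-domain fusion divided by the signal on GST alone. Human peptide recognition domains were expressed in 96-well plates, fused to the C-terminus of GST, and selected against an M13 phage library carrying randomized, cysteine-free, glycine-flanked hexadecapeptides on the gene-8 major coat protein. After five selection rounds, approximately 48 individual clones from rounds 4 and 5 were tested by phage ELISA, and positive clones were sequenced.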

Chain of MAD2L1 2-205 HORMA (domain begin residue: 2, domain end residue: 205), Q13257 (Q13257 whole entry, the tested form may be a part): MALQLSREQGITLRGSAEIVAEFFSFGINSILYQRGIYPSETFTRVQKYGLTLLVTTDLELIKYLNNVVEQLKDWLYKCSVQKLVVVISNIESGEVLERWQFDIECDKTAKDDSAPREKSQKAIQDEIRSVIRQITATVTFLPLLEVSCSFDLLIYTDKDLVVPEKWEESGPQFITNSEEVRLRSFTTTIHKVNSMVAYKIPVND

Going from B1 to B2, the “phage ELISA signal ratio” value falls from 12.8 to 9.

Going from B3 to B4, the “phage ELISA signal ratio” value falls from 15.5 to 11.6.

Compared with B9, B12 is higher in “phage ELISA signal ratio” value: 8.9 for the first, 20.4 for the second.

First: B13
Second: B16
The “phage ELISA signal ratio” value of the first is lower: 15 for the first, 18.9 for the second.

Compared with B18, B19 is higher in “phage ELISA signal ratio” value: 12.8 for the first, 14.1 for the second.

For B22, the “phage ELISA signal ratio” value was 15.

The binders below were run against MSH6 89-203 PWWP (domain begin residue: 89, domain end residue: 203), P52701 in the same assay as above.
Method in brief: as §1

Chain of MSH6 89-203 PWWP (domain begin residue: 89, domain end residue: 203), P52701 (P52701 whole entry): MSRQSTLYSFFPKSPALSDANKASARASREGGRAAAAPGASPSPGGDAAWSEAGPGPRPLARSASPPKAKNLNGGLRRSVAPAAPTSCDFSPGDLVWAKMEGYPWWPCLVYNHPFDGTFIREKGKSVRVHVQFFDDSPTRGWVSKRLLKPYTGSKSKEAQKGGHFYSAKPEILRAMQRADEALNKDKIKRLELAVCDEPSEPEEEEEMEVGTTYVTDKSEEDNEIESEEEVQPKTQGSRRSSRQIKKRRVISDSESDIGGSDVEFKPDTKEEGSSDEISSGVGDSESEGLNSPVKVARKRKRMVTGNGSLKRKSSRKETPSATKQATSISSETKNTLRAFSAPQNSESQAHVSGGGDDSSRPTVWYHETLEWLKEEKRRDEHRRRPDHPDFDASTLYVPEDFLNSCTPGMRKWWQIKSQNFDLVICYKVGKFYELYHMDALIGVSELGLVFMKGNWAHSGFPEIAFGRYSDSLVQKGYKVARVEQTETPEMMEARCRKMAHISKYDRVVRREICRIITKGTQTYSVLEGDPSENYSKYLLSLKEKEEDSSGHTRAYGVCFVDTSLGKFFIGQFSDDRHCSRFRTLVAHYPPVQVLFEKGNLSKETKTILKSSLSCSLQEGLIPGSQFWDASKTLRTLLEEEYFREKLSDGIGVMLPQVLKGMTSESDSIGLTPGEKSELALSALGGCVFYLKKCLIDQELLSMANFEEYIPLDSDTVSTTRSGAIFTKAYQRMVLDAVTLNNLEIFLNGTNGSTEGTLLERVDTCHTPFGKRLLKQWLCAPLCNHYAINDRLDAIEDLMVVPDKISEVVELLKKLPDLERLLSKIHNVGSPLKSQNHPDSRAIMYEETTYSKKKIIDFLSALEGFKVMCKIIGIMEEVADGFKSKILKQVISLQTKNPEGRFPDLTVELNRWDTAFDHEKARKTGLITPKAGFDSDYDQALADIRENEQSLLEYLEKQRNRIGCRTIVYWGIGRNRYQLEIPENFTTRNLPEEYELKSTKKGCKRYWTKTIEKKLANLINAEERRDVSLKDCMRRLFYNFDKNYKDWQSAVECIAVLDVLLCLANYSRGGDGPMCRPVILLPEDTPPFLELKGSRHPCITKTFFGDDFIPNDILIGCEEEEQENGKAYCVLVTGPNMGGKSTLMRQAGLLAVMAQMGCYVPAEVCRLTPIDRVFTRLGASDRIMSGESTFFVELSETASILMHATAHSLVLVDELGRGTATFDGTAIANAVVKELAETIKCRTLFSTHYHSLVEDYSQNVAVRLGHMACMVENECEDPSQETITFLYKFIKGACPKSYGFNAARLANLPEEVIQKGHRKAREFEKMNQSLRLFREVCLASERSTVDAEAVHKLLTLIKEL

Going from B5 to B20, the “phage ELISA signal ratio” value falls from 4.31 to 2.63.

B25 was tested, and the “phage ELISA signal ratio” value was 5.84.

Biological target: T1, SND1 650-910 TUDOR+SNase (domain begin …
Experiment: as above
Method in brief: as §1

B5 was tested, and the “phage ELISA signal ratio” value was 7.5.

Biological target: T2, MDM4 26-106 SWIB (domain begin residue: …
Experiment: as above
Method in brief: as §1

First: B6
Second: B7
The “phage ELISA signal ratio” value of the first is higher: 18.1 for the first, 17.9 for the second.

Going from B8 to B10, the “phage ELISA signal ratio” value falls from 21.7 to 12.3.

Compared with B11, B14 is higher in “phage ELISA signal ratio” value: 21.3 for the first, 26.1 for the second.

Compared with B15, B17 is lower in “phage ELISA signal ratio” value: 14.9 for the first, 14.7 for the second.

First: B21
Second: B23
The “phage ELISA signal ratio” value of the first is higher: 19.4 for the first, 16 for the second.

Compared with B24, B26 is lower in “phage ELISA signal ratio” value: 21.7 for the first, 20.4 for the second.

Compared with B27, B28 is higher in “phage ELISA signal ratio” value: 17.4 for the first, 18 for the second.

For B29, the “phage ELISA signal ratio” value was 26.4.
